This is a sample that favours compounds with a hit; in the whole collection about 19% have one here.
HT1080NT lethal – kills 2HG-producing HT-1080-NT fibrosarcoma cells. HT-1080-NT fibrosarcoma viability, CellTiter-Glo ATP luminescence, 48 h. Potency, µM (series often up to 46.1 µM), without a hit: at the highest dose activity, negative = less viability, actives largely listed as cytotoxic. actives 1.6% (n = 360,000);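 note: NT is the 2HG producing partner of a matched IDH1 knockdown line; potency is the fitted concentration of half-maximal effect; 0% = DMSO-treated cells and -100% = media-only wells without cells; nearly all actives have a fitted effect of over 55% in size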
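Viability by CellTiter-Glo luminescence after 48 h compound exposure at 37C of HT-1080-NT cells (750/well, RPMI, 5% FBS). % activity scaled between DMSO wells and medium-only wells, then curve-fitted and categorized by curve class.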
IL-1B inflam inh – blocks inflammasome-driven IL-1 beta release | actives 4.7% (n = 360,000) | THP-1 LPS/ATP IL-1B secretion, AlphaLISA, 16 h; stronger effect = lower value | activity change, % at 57.5 µM; in the data active = activity change below about -50%; inconclusive = mostly about -30% to -49%
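THP-1 cells pretreated 1 hr with compounds (up to 57.5 uM final), then stimulated with LPS (250 ng/mL final) plus ATP (1.25 mM final); secreted IL-1B measured by AlphaLISA after 16 hr, decreased signal indicating inhibition.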
TDP1 cell CPT – DT40-hTDP1 cell growth loss with CPT. chicken DT40 Tdp1-/-;hTDP1 cells + 20 nM CPT, ATP luminescence, 48 h. Potency, µM (titrated, usually from 46.2 µM), without a hit: at the highest dose activity change, negative = growth inhibition, hits mostly inhibitors. actives 12% (n = 420,000); note: potency is the fitted concentration of half-maximal effect; nearly all actives have a fitted effect of over 55% in size
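Cell growth measured by CellTiter-Glo luminescence after a minimum 48 h, 37 C compound exposure with 20 nM CPT in Tdp1-knockout DT40 cells stably expressing hTDP1, seeded 400/well; qHTS titration format.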
DT40 TDP1 no CPT – qHTS for Inhibitors of human tyrosyl-DNA phosphodiesterase 1 (TDP1): qHTS in cells in absence of CPT; DT40 Tdp1-/- hTDP1 cells, no CPT, ATP luminescence, 48 h; Potency, µM (series often up to 46.2 µM), for inactives: at the highest dose activity change, negative = growth inhibition, most hits filed as inhibitors; actives 15% (n = 420,000); AID 686978, 2013; note: potency is the fitted concentration of half-maximal effect; nearly all actives have a fitted effect of over 55% in size
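Luminescent ATP content (CellTiter-Glo) served as the growth readout. Knockout chicken DT40 cells expressing human TDP1 were exposed to compounds without camptothecin for a minimum 48 hr at 37 °C.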
HT1080 IDH1KD tx – toxicity to HT-1080 IDH1 knockdown cells (counter line); HT-1080 IDH1 knockdown viability, ATP luminescence, 48 h; Potency, µM (top dose mostly 46.1 µM), for inactives: top-dose activity, negative = toxicity, hits mostly cytotoxic; actives 2% (n = 360,000);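 note: potency is the fitted concentration of half-maximal effect; 0% = DMSO wells and -100% = cell-free medium wells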
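IDH1KD HT-1080 cells, 750/well, RPMI + 5% FBS; compound pinned after 2 h settling; 48 h, 37 °C; CellTiter-Glo luminescence; % activity normalised to DMSO and no-cell wells; curves fitted, classed by r2 and efficacy.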
* marks the source's active call; other numbers are inactive results; i = inactive; ? = inconclusive; nt = no result shown; [ ] = dose if it differs, or a comment. Unless noted, calls come from the whole dose curve; as a rule, active = well fitted curve in the direction sought with a large enough effect; inconclusive = small, poorly fitted or top-dose-only effect, or another doubt; inactive = no such curve, though single readings can be large; an effect the other way counts as inactive or inconclusive. Unless noted, % is set by controls: 0 for no effect and ±100 for the full control effect.

SMILES	HT1080NT lethal	IL-1B inflam inh	TDP1 cell CPT	DT40 TDP1 no CPT	HT1080 IDH1KD tx
Cc1cc2oc(=O)cc(CN(C)Cc3ccccc3)c2cc1C(C)C	-4.5%	-11.8	?	?	-24.3%
NC(=O)C1CCN(C2=C(NS(=O)(=O)c3ccc(Cl)cc3)C(=O)c3ccccc3C2=O)CC1	-12.0%	-7.9	16.4µM*	?	-10.2%
Cc1nn(C)c(Cl)c1S(=O)(=O)N(Cc1ccco1)c1ncnc2nc[nH]c12	nt	nt	-8.8%	-10.2%	nt
Cc1cc(Cl)ccc1NC(=O)CCS(=O)(=O)c1ccc2c(c1)CC(C)N2C(=O)C1CC1 (stereo not drawn)	nt	nt	11.6µM*	?	nt
CC(C)(C)Cc1c(-c2ccc(Br)cc2)nc2ccc(Br)cn12	?	38.5	?	?	-23.7%
O=C1COc2ccc(C(=O)CSc3nnc(Cc4cccs4)n3-c3ccccc3)cc2N1	-8.9%	-21.1	?	9.2µM*	0.6%
O=C(CCl)c1cc2c3c(c1)CC(=O)N3CCC2	-14.5%	-70.9*	1.16µM*	0.326µM*	?
Cc1ccc(C(=O)Nc2cccc(C(F)(F)F)c2)cc1NC(=O)c1ccno1	2.6%	?	?	11.6µM*	5.1%
Cc1ccc(-c2cc3c(n2-c2ccc(F)cc2)CC(C)(C)CC3=O)cc1	nt	nt	16.4µM*	18.4µM*	nt
Cc1ccc(C(=O)N(CCc2ccccc2)Cc2ccccc2)cc1S(=O)(=O)N1CCCCC1	-20.5%	-16.2	?	18.4µM*	-9.1%
Clc1cccc(CSc2nnc(-c3ccccn3)n2Cc2ccco2)c1	-19.4%	-19.3	16.4µM*	16.4µM*	-19.0%
Fc1ccc(-c2nc3ccccn3c2NCc2ccc3c(c2)OCO3)cc1	-7.2%	-14.3	?	?	-29.5%
CCC1CC(/C(C)=N/NC(N)=O)OC1=O (stereo not drawn)	6.6%	7.0	4.5%	-0.3%	12.4%
COc1ccccc1/C=C/C(=O)NC(=S)NC(C)C	9.6%	-7.6	?	16.4µM*	14.2%
O=C(Nc1cc2c3c(c1)CC(=O)N3CCC2)c1ccc(F)cc1	-0.4%	-5.0	-25.0%	?	-0.8%
Cc1c(N2C(=O)/C(=C/C3CC=CCC3)SC2=S)c(=O)n(-c2ccccc2)n1C (stereo not drawn)	?	-59.1*	18.4µM*	?	-23.9%
Nc1[nH]c(C(=O)c2ccccc2)c(-c2ccc(Cl)c(F)c2)c1C(=O)NCCc1c[nH]c2ccccc12	?	-8.7	?	?	?
CC1Cc2ccccc2N1Cc1nc2scc(-c3cccs3)c2c(=O)[nH]1 (stereo not drawn)	2.0%	-3.6	2.7%	-5.0%	6.6%
CC(=O)NC(c1ccc(F)c(F)c1)c1nc(-c2cccc(F)c2)cs1 (stereo not drawn)	7.3%	-15.8	20.6µM*	-25.9%	-4.7%
COc1cc(-c2cc(=O)c3c(O)c(OC)c(OC)cc3o2)cc(OC)c1O	?	-18.7	16.4µM*	?	?
C=CCC1(CC=C)CCCN1C(=O)c1cc(COc2ccc(C)nc2)on1	20.6µM*	-8.5	2.59µM*	0.92µM*	2.91µM*
CCc1ccccc1Nc1cc(C(=O)NCc2ccccn2)c2ccccc2n1	1.2%	-28.5	?	?	-3.6%
CCc1nc2ccccc2c(C(=O)NCc2ccccc2)c1C	1.5%	6.5	-7.7%	-1.3%	14.1%
COc1ccc(C(C)=O)cc1CSc1nc(NCc2ccccc2)c2ccccc2n1	nt	nt	?	23.1µM*	nt
Cc1ccc(CNc2nc(NC(C)C)nc3ccsc23)c(C)c1	?	-14.4	23.1µM*	?	?
SMILES	HT1080NT lethal	IL-1B inflam inh	TDP1 cell CPT	DT40 TDP1 no CPT	HT1080 IDH1KD tx
CCn1c(=NC(=O)CCS(=O)(=O)c2ccccc2)sc2cccc(OC)c21	-13.1%	0.0	9.2µM*	7.31µM*	-6.6%
Cc1nn2c(NCCCn3ccnc3)cc(C(C)C)nc2c1-c1ccccc1	14.6µM*	nt	?	?	?
Cc1ccc2c(/C=C/c3c[nH]c4ccccc34)ccnc2c1C	nt	nt	-124.6%	-103.4%	nt
CC(C)c1nn2c(=O)cc(COC(=O)c3ccccc3NC(=O)COc3ccccc3)nc2s1	nt	nt	5.1%	?	nt
CCC(=O)Nc1ccc(N2CCOCC2)c(S(=O)(=O)Nc2ccc(Cl)cc2)c1	-1.3%[9.24 µM]	1.1	?	-23.6%	-1.2%
CCOc1cc2[nH]c(=S)n(Cc3ccc(C(=O)NCCCOC)cc3)c(=O)c2cc1OCC	-0.9%	21.3	-23.3%	0.4%	3.7%
COc1ccc(NC(=O)C2CCCN(c3c4c(nc5ncnn35)CCC4)C2)cc1 (stereo not drawn)	5.1%[9.24 µM]	-1.0	14.6µM*	23.1µM*	-22.1%
CCc1cc(=O)oc2cc(OC(C)C(=O)NCc3ccccn3)ccc12 (stereo not drawn)	8.0%	5.4	-0.4%	0.5%	-0.6%
CC1=NN(C(=O)COc2ccc(C)c(C)c2)C(O)(c2ccc(Cl)cc2)C1 (stereo not drawn)	-21.5%	-15.0	13µM*	14.6µM*	-23.5%
CC1=C(C#N)C2C(/C1=N/O)C2(C)C (stereo not drawn)	-20.8%	7.0	5.7%	-12.9%	-7.3%
COc1ccc(CNC(=O)C[C@H]2C(=O)N(C3CCCCC3)C[C@@H]2Cc2ccccc2)cc1	14.2%	9.6	?	-25.0%	12.5%
CCC(C)NC(=O)C1CCC(CNS(=O)(=O)c2ccc3c(c2)CC(C)N3C(=O)C2CC2)CC1 (stereo not drawn)	-3.5%	?	?	?	-6.0%
Cc1cc(C(=O)N2CCN(c3ncccn3)CC2)c(C)o1	7.6%[9.24 µM]	-10.7	13µM*	23.1µM*	-28.5%
CCNC(=O)CN(c1ccc(CC)cc1)S(C)(=O)=O	1.7%	-0.8	-1.7%	-7.6%	-1.4%
CCOc1ccc(CCNC(=O)c2cn(CC)c3ccc(S(=O)(=O)N4CCc5ccccc5C4)cc3c2=O)cc1OCC	nt	nt	18.4µM*	11.6µM*	nt
Cc1cccc(N2CCN(C(=O)c3cnn(-c4cccc(Cl)c4C)c3C3CCNCC3)CC2)c1C	nt	nt	3.66µM*	5.17µM*	nt
O=C1/C(=C/c2ccc([N+](=O)[O-])cc2)C=C(c2ccccc2)N1c1ccc(O)cc1	-15.4%	-99.3*	5.17µM*	2.91µM*	?
N#Cc1cc([N+](=O)[O-])ccc1NC(=O)COC(=O)CC1CCCC1	1.2%	0.0	-24.6%	-11.1%	14.4%
